The record followed here is PubChem BioAssay (NCI).

Structures are written as SMILES. Compounds without any hit were thinned out: in the full panel of roughly 83,000, 20% have a hit.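 A percent growth of 40 corresponds to 60% growth inhibition; 0 means no net growth; -100 means all cells died. Active threshold: below 10.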 Active and inactive are the calls of the source.

The assay has as its system A498 renal. In words: NCI-60 one-dose screen, 48 h (100 = growth as untreated, 0 = no growth, -100 = all killed). Conditions: 10 µM unless noted.
For `COC1C/C(=N\O)C2OC(c3ccccc3)OCC2O1` (stereo not given), the growth was 89.9% (inactive). As for `CC[C@H](Nc1nc(N)nc(C)c1C#N)c1nc2cccc(NCc3ccc(C(=O)NO)cc3)c2c(=O)n1-c1ccccc1`, the growth was -38.6% (active). In the case of `Cc1nn(-c2ccccc2)c2nc(C)n(-c3ccc(Br)cc3)c(=O)c12`, the growth was -30.4% (active). As for `Cc1ccc2c(NCCCN(C)C)c3c(C)nn(C)c3nc2c1`, the growth was 28.3% (inactive). The same measure for `NC(CC(=O)O)C(=O)OCc1ccccc1` (stereo not given): 85.4% (inactive); for `NCCN1CCN(c2nccc(-c3ccc4ccccc4c3)n2)CC1`: 61.6% (inactive). In the case of `Nc1ccc(Nc2nccc(-c3ccc4ccccc4c3)n2)cc1`, the growth is 16.6% (inactive).

On to `CCCNc1nc(SC)nc(-c2cccc(N)c2)c1C#N`, for which the growth is 72.4% (inactive). The same measure for `CN(C)CCOc1ccc(-c2nc3ccc(-c4nc5ccc(N6CCN(C)CC6)cc5[nH]4)cc3[nH]2)cc1`: 35.3% (inactive); for `CCCCCCCCCCCCN1CCCC(C)C1` (stereo not given): 104% (inactive); for `COc1ccc(-c2nc(Nc3cc(C)[nH]n3)c3ccccc3n2)cc1`: -18.1% (active). The same measure for `CN[C@@]12CC3(C=CC(=O)C=C3)O[C@]1(Cc1ccc(OC)cc1)N(C)C(=O)N2`: 75.6% (inactive).

In the case of `COc1cc2cc(COc3nccc(-c4ccc(Cl)cc4)n3)c(=O)[nH]c2cc1OC`, the growth was 76.6% (inactive).

Take `Cc1ccc(S(=O)(=O)N(CCc2ccc(Cl)cc2)S(=O)(=O)c2ccc(C)cc2)cc1`: the growth is 115% (inactive). With `CC[C@H](Nc1cc(C)nc(N)n1)c1nc2cccc(NCc3ccc(C(=O)NO)cc3)c2c(=O)n1-c1ccccc1` the figure was -3.63% (active).
